TDP1 cell noCPT = qHTS for Inhibitors of human tyrosyl-DNA phosphodiesterase 1 (TDP1): qHTS in cells in absence of CPT. DT40 Tdp1-/- hTDP1 cells, no CPT, ATP luminescence, 48 h. Potency, µM (series often up to 46.2 µM), usual class: inhibitors. hit rate 15% among 420,000. AID 686978, 2013; also: nearly all actives have a fitted effect of over 55% in size
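No-CPT arm: Tdp1-/-;hTDP1 DT40 cells (400/well) plus compounds, incubated ≥48 hr at 37 °C. Readout CellTiter-Glo luminescence.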
TDP1 inh = blocks human tyrosyl-DNA phosphodiesterase 1; recombinant TDP1, AlphaScreen DNA substrate cleavage; Potency, µM (doses to about 130 µM), most hits filed as inhibitors; hit rate 0.28% among 350,000; also: nearly all actives have a fitted effect of over 40% in size
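Compounds were preincubated with Tdp1 (1 nM final) for 15 min at room temperature before substrate (15 nM final) started a 5 min reaction; beads (10 ug/ml final) were then added for 10 min before AlphaScreen detection.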
DT40 TDP1 CPT = DT40-hTDP1 cell growth loss with CPT. chicken DT40 Tdp1-/-;hTDP1 cells + 20 nM CPT, ATP luminescence, 48 h. Potency, µM (top dose mostly 46.2 µM), most hits filed as inhibitors. hit rate 12% among 420,000; also: nearly all actives have a fitted effect of over 55% in size
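Chicken DT40 Tdp1-/- cells complemented with human TDP1, 400 cells/well, exposed to compounds plus 20 nM camptothecin for at least 48 h at 37 C; viability read as ATP content by CellTiter-Glo luminescence.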
ClpP mod = qHTS Assay for Activators of ClpP; hit rate 1.9% among 340,000; Potency, µM (top dose mostly 57.5 µM); purified B. subtilis ClpP, FRET peptide cleavage, 20 min; AID 651965, 2013; active = well fitted falling curve with a large enough effect; inconclusive = small, poorly fitted or top-dose-only effect; inactive = no such curve, though single readings can be large or run the other way; also: the source files actives as falling curves though it sought activators and does not explain the sign; nearly all actives have a fitted effect of over 65% in size
Target sequence (P80244 whole entry, looked up): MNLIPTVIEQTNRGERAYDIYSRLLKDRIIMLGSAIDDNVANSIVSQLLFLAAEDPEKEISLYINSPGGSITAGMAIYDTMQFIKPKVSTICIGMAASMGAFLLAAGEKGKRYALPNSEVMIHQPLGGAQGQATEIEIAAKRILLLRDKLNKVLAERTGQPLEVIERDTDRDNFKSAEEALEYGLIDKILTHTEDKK
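FRET quenching reversal measured ClpP activation: 10 microg/mL B. subtilis ClpP at pH 8 with the FRET-FV decapeptide, read at 430 nm after 320 nm excitation. The 20-min minus 0-min signal was scaled between DMSO/no-enzyme wells and ADEP (5.8 microM final).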
Numbers stand for hits; - = inactive; ? = inconclusive; . = not tested or not shown; ! = not confirmed by another sample; [ ] = another dose, or the depositor's remark. A selection: hits, their analogues and other compounds. The true share with any hit is near 17%. Unless noted, calls follow the shape of the dose curve; as a rule, active = well fitted curve in the direction sought with a large enough effect; inconclusive = small, poorly fitted or top-dose-only effect, or another doubt; inactive = no such curve, though single readings can be large; an effect the other way counts as inactive or inconclusive.

SMILES | TDP1 cell noCPT | TDP1 inh | DT40 TDP1 CPT | ClpP mod
CCCC(=O)O[C@]1(C(=O)COC(=O)CC)CC[C@H]2[C@@H]3CCC4=CC(=O)CC[C@]4(C)[C@H]3[C@@H](O)C[C@@]21C | - | . | - | .
CNC(=O)CS(=O)CC(=O)Nc1cc(OCCOC)c(Cl)cc1Cl (centres undefined) | - | . | - | .
Cc1ccc(C(=O)Nc2sc3c(c2C(=O)O)CCC(C)C3)o1 (centres undefined) | 21µM | - | ? | -
Cc1cc(C)cc(NC(=O)CCc2nnc3n(CC(C)C)c(=O)c4ccccc4n23)c1 | - | - | - | -
COc1ccc(OCCCC(=O)Nc2cccc(SC)c2)cc1 | - | - | - | -
CCc1ccc(-n2c(C)cc(/C=N/NC(=O)OC)c2C)cc1 | 25.9µM | - | ? | -
CCc1ccc(CNc2ncnc3onc(-c4ccc(Cl)cc4)c23)cc1 | 16µM | - | - | -
COc1cccc(Cn2c(=O)c(-c3ccccc3)nc3cnc(N(C)C)nc32)c1 | - | . | ? | .
S=c1[nH]c(-c2ccccc2)cn1/N=C/c1cccs1 | 8.2µM | - | - | .
CCn1cc(C(=O)NC2CC(C)(C)Cc3c2cnn3-c2cccc(F)c2)cn1 (centres undefined) | 21µM | - | 16µM | -
CCN1CCN(C(c2ccc(C)cc2)c2sc3nc(-c4ccco4)nn3c2O)CC1 (centres undefined) | - | - | - | -
COC(=O)C1=C(C(=O)OC)[C@@H]2N(C)c3ccc(OC)cc3[C@@]23C[C@@H](C(=O)OC)N(C(=O)COCc2ccccc2)C3=N1 | - | -[12.3 µM] | ? | -
O=C(CN1C(=O)C2C3C=CC(C4CC34)C2C1=O)Nc1cccc2ncccc12 (centres undefined) | - | - | 21µM | -
COc1cccc(C2C(C#N)=C(C)NC3=C2C(=O)CC(C)(C)C3)c1 (centres undefined) | ? | - | - | 25.1µM
CC(C)c1c(C(=O)NCC(C)(C)N2CCOCC2)cnn1-c1nccc(-c2ccccc2F)n1 | ? | . | -[9.04 µM] | .
CCSc1nc(=S)cc(C)[nH]1 | 21µM | - | ? | -
COc1ccc(CCc2nnc(NS(C)(=O)=O)s2)cc1 | - | ? | - | .
Cc1ccc2c(c1)N(C(=O)N1CCC(C(=O)NCc3cccc(Br)c3)CC1)CCO2 | 20.6µM | - | ? | -
CCOC(=O)c1cccc(NC(=O)c2cc3ccccn3n2)c1 | ? | - | ? | -
COc1ccc(C2CC(c3cccs3)n3nc(N)nc3N2)cc1 (centres undefined) | ? | - | 23µM | -
Cn1c(=O)c2c(nc(NCc3ccccc3)n2Cc2ccccc2)n(C)c1=O | 4.1µM | . | 8.2µM | -
CCN(C(=O)COC(=O)CCCOc1ccc(Cl)cc1C)c1c(N)n(Cc2ccccc2)c(=O)[nH]c1=O | 16.4µM | . | 14.6µM | -
Cc1cc(C)nc(NC(N)=NC2CCCCC2)n1 | 11.6µM | - | 14.6µM | -
Cc1ccc(-c2csc(N3CCC(NS(=O)(=O)c4ccc5c(c4)OCCO5)CC3)n2)cc1 | 14.6µM | - | ? | -
CCOc1ccc(Br)cc1/C(C)=N\NC1=NCCN1 | 4.6µM | - | 5.8µM | -
SMILES | TDP1 cell noCPT | TDP1 inh | DT40 TDP1 CPT | ClpP mod
COc1ccc(-c2cc(C(=O)NCc3ccco3)c3ccccc3n2)cc1OC | 18µM | . | ? | .
COc1cccc(CN2CCC(c3nnc(SCC4CCCO4)n3C)CC2)c1O (centres undefined) | - | . | - | .
CCOc1cc(C(Nc2cc(C)ccn2)c2ccc3cccnc3c2O)ccc1OC (centres undefined) | ? | - | ? | -
CSc1nc2c([nH]c3ccccc32)c(=O)n1-c1ccc(C)cc1 | - | - | - | -
N#C/C(=C\c1cccc([N+](=O)[O-])c1)c1nnc2n1CCCCC2 | ? | - | ? | -
COc1ccc(C(=O)N/N=C(\C)Cn2nc([N+](=O)[O-])cc2C)cc1 | - | - | - | 11µM
CCCN(CCC)CCCNC(=O)c1cn(CC)c2ccc(S(=O)(=O)N(C)C3CCCCC3)cc2c1=O | ? | - | ? | -
CCOC(=O)c1c(C)nc2c3ccccc3ccn12 | - | - | ? | -
CCOc1ccc(NC(=O)c2ccc(-c3cccc(Cl)c3C)o2)cc1 | ? | -[12.3 µM] | ? | -
COc1ccc(C(=O)Cn2c(Br)nc3c2c(=O)n(C)c(=O)n3C)cc1 | 23µM | - | 13µM | -
CN(C)c1ccc(/C=C2\C=Cc3ccccc32)cc1F | ? | . | ? | -
O=C(NCCC1=CCCCC1)C1CCCN(S(=O)(=O)c2ccc(F)cc2)C1 (centres undefined) | 21µM | - | 12µM | -
CC(C)(C)c1cc(C(=O)CCN2CCOCC2)cc(C(C)(C)C)c1O | 7.3µM | . | 4.6µM | -
COc1ccc(N2CCN(c3ccc(-c4nc(-c5ccccc5C)no4)cc3[N+](=O)[O-])CC2)cc1 | ? | - | ? | -
COc1ccccc1C1CC(c2ccc(Cl)cc2)Nc2nc(N)nn21 (centres undefined) | 16µM | - | 10µM | -
CCc1ccc(-c2csc(-c3cc4cc(Br)ccc4oc3=O)n2)cc1 | - | - | - | -
COc1ccccc1Cc1c(-c2ccc(OC)c(OC)c2)nc2c(Cl)cc(C(F)(F)F)cn12 | - | . | - | ?
CCN1CCc2nc(N)sc2C1 | 29µM | - | ? | -
CCOC(=O)c1ccc(NC(=O)NCCOCCn2c(=O)oc3ccccc32)cc1 | ? | - | ? | -
COc1ccccc1-c1cn[nH]c1-c1ccc(OCc2ccc(F)cc2)cc1O | ? | . | ? | -
CC(C)(C)C(=O)Cn1c(=O)n(-c2ccccc2)c(=O)c2c3c(sc21)CCC3 | 18µM | - | 15µM | -
COc1ccc(C(=O)OCC(=O)NC(=O)NC2CCCC2)cc1[N+](=O)[O-] | - | - | - | .
Cc1sc2ncn(CC(=O)NCC3COc4ccccc4O3)c(=O)c2c1S(=O)(=O)N1CCCCC1 (centres undefined) | ? | - | - | .
COc1ccc(CNC(=O)c2c3c(nc4ccccc24)C(=O)N(C2CCCCC2)C3)c(OC)c1 | - | - | - | -
CCc1ccc(Nc2ncnc3nc[nH]c23)cc1 | - | . | - | .
SMILES | TDP1 cell noCPT | TDP1 inh | DT40 TDP1 CPT | ClpP mod
COc1ccc2oc(-c3ccc(C)c(NC(=O)c4ccc(-c5ccccc5[N+](=O)[O-])o4)c3)nc2c1 | 9.2µM | - | 18.4µM | -
O=c1c2oc3nc4c(cc3c2ncn1CCCc1ccccc1)CCCC4 | ? | - | ? | -
CCCOc1cc(N)ccc1C(=O)OCCN(CC)CC | ? | - | 0.13µM! | -
CCOC(=O)C1CCN(c2nc(-c3ccc(C)cc3)nc3ccccc23)CC1 | - | - | - | .
CC(Oc1cc2oc(=O)c3c(c2cc1Cl)CCC3)C(=O)NCCN1CCOCC1 (centres undefined) | - | - | - | -
COc1ccc(S(=O)(=O)N2CCCOC2CNC(=O)C(=O)NCc2ccccc2C)cc1 (centres undefined) | - | . | - | -
COc1ccc(/C=C2\N=C3CCCCCN3C2=O)cc1OC | - | - | - | -
COC(=O)c1ccc2nc(-c3ccc(OC)c(OC)c3)c(Cc3ccc(OC)cc3C)n2c1 | 26µM | . | ? | -
Cc1ccc(NC(=O)COC(=O)c2ccccc2-c2nc3ccccc3s2)c(C)c1 | ? | - | ? | -
Cc1ccccc1NS(=O)(=O)c1cccc(-c2nnc(-c3ccccc3)o2)c1 | - | - | - | -

Compound activity from PubChem.
